Measurements taken from PubChem BioAssay (NCATS).
Inconclusive results are not listed. The source made the active and inactive calls. The call rests on the fitted dose curve; in most records, active means well fitted curve in the direction sought with a large enough effect; inconclusive means small, poorly fitted or top-dose-only effect, or another doubt; inactive means no such curve, though single readings can be large; an effect the other way counts as inactive or inconclusive. *1 amine or outer side, *2 acyl side, *3 side chain or, on linkers, in order; H or OH if unused. Where a SMILES comes first, the peptide text is derived from it. Bridges are numbered along the chain shown (N, C = ends). [ ]: non-standard residue; d: D form. The star is where a group is joined. pTerphenylCO(4''-OnC5H11) = CCCCCOc1ccc(-c2ccc(-c3ccc(C(=O)*)cc3)cc2)cc1; Orn(4R-OH,5R-OH) = O=C([C@H](C[C@@H](O)[C@@H](O)N[*:3])N[*:1])[*:2]; hTyr(3S-OH,4S-OH) = N[C@H](C(=O)O)[C@H](O)[C@@H](O)c1ccc(O)cc1; Pro(3S-OH,4S-Me) = C[C@H]1CN[C@H](C(=O)O)[C@H]1O; Hyp = O=C(O)[C@@H]1C[C@@H](O)CN1

What was measured:
[1] = test system: CRL-7250; experiment: Cytotoxic Profiling of Annotated Libraries Using Quantitative High-Throughput Screening (AID 1296008); settings: Five cell lines viability, CellTiter-Glo ATP luminescence, 48-72 h; max response: stronger effect = lower value; further: nearly all actives have a fitted effect of over 60% in size; further: potency means the concentration at half of the fitted maximal effect
Summary of the method: (§1)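 Cells exposed to compounds for 48 or 72 hr at 37 degrees Celsius. Viability read as ATP-coupled luminescence with CellTiter-Glo after 10 min at room temperature.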

[2] = test system: HaCat; experiment: as above; settings: Five cell lines viability, CellTiter-Glo ATP luminescence, 48-72 h; max response: stronger effect = lower value
Summary of the method: as §1

[3] = test system: KB-3-1; experiment: as above; settings: Five cell lines viability, CellTiter-Glo ATP luminescence, 48-72 h; max response: stronger effect = lower value
Summary of the method: as §1

[4] = test system: NIH3T3; experiment: as above; settings: Five cell lines viability, CellTiter-Glo ATP luminescence, 48-72 h; max response: stronger effect = lower value
Summary of the method: as §1

[5] = test system: C33A; experiment: Primary qHTS to identify gynecologic anti-cancer compounds using libraries of approved drugs and bioactive compounds (AID 1345084); settings: Gynecologic cancer cell panel viability, ATPlite luminescence, 48 h; series mostly up to 57.5 µM; further: nearly all actives have a fitted effect of over 55% in size
Summary of the method: (§2)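 Cytotoxicity screen measuring ATP content by luciferase luminescence. Each compound is applied at five concentrations for 48 h at 37 C with 5% CO2.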

[6] = test system: CAOV3; experiment: as above; settings: Gynecologic cancer cell panel viability, ATPlite luminescence, 48 h; series mostly up to 57.5 µM
Summary of the method: as §2

[7] = test system: CASKI; experiment: as above; settings: Gynecologic cancer cell panel viability, ATPlite luminescence, 48 h; series mostly up to 57.5 µM
Summary of the method: as §2

[8] = test system: Es-2; experiment: as above; settings: Gynecologic cancer cell panel viability, ATPlite luminescence, 48 h; series mostly up to 57.5 µM
Summary of the method: as §2

[9] = test system: HeLa; experiment: as above; settings: Gynecologic cancer cell panel viability, ATPlite luminescence, 48 h; series mostly up to 57.5 µM
Summary of the method: as §2

[10] = test system: Hek293T; experiment: as above; settings: Gynecologic cancer cell panel viability, ATPlite luminescence, 48 h, control line for the selectivity index; series mostly up to 57.5 µM
Summary of the method: as §2

[11] = test system: JEG-3; experiment: as above; settings: Gynecologic cancer cell panel viability, ATPlite luminescence, 48 h; series mostly up to 57.5 µM
Summary of the method: as §2

[12] = test system: OV90; experiment: as above; settings: Gynecologic cancer cell panel viability, ATPlite luminescence, 48 h; series mostly up to 57.5 µM
Summary of the method: as §2

[13] = test system: PA-1; experiment: as above; settings: Gynecologic cancer cell panel viability, ATPlite luminescence, 48 h; series mostly up to 57.5 µM
Summary of the method: as §2

[14] = test system: SKOV3; experiment: as above; settings: Gynecologic cancer cell panel viability, ATPlite luminescence, 48 h; series mostly up to 57.5 µM
Summary of the method: as §2
On the % scale 0 is the no-effect control and ±100 the full control effect.

COc1ccc(C2Oc3c(OC)cc(CCCO)cc3C2COC2OC(CO)C(O)C(O)C2O)cc1OC (stereo not given)
inactive: outcome [1] | max response [2] 1.52% | max response [3] -12.2% | max response [4] -1.06% | Potency [5] | Potency [6] | Potency [7] | Potency [8] | Potency [9] | Potency [10] | Potency [11] | Potency [12] | Potency [13] | Potency [14]

C=CCC1=C[C@]2(OC)[C@H](C)[C@@H](c3ccc4c(c3)OCO4)O[C@]2(OC)CC1=O
inactive: max response [1] -2.76% | max response [2] -12.1% | max response [3] -2.11% | max response [4] 1.18% | Potency [5] | Potency [6] | Potency [7] | Potency [8] | Potency [9] | Potency [10] | Potency [11] | Potency [12] | Potency [13] | Potency [14]

CC(C)(CNC(=O)c1cccc(-c2noc(C(F)(F)F)n2)c1)c1coc(-c2ccccc2)n1
inactive: max response [1] 1.16% | max response [2] -1.63% | max response [3] -6.73% | max response [4] 4.1% | Potency [5] | Potency [6] | Potency [7] | Potency [8] | Potency [9] | Potency [10] | Potency [11] | Potency [12] | Potency [13] | Potency [14]

CNC(=O)c1ccc2c(c1)CCO[C@H]2CCN1CCN(c2ccc(OC)cc2)CC1
inactive: max response [1] 1.26% | max response [2] -0.835% | max response [3] -8.62% | max response [4] 2.66% | Potency [5] | Potency [6] | Potency [7] | Potency [8] | Potency [9] | Potency [10] | Potency [11] | Potency [12] | Potency [13] | Potency [14]

C=C1C(=O)O[C@@H]2/C=C(/C)[C@@H](OC(C)=O)C/C=C(\C)C[C@@H](OC(=O)/C(=C/CO)CO)[C@@H]12
inactive: max response [1] 3.05% | max response [2] -3.88% | outcome [3] | max response [4] 0.581% | Potency [5] | Potency [6] | Potency [7] | Potency [9] | Potency [11] | Potency [12] | Potency [13] | Potency [14]

CCCCCOc1ccc(-c2ccc(-c3ccc(C(=O)N[C@H]4C[C@@H](O)[C@@H](O)NC(=O)[C@@H]5[C@@H](O)[C@@H](C)CN5C(=O)[C@H]([C@@H](C)O)NC(=O)[C@H]([C@H](O)[C@@H](O)c5ccc(O)cc5)NC(=O)[C@@H]5C[C@@H](O)CN5C(=O)[C@H]([C@@H](C)O)NC4=O)cc3)cc2)cc1 ({pTerphenylCO(4''-OnC5H11)}-[Orn(4R-OH,5R-OH)]T[Hyp][hTyr(3S-OH,4S-OH)]T[Pro(3S-OH,4S-Me)]; lactam 1-C)
inactive: max response [1] 4.73% | max response [2] 3.64% | outcome [3] | max response [4] -1.62% | Potency [5] | Potency [6] | Potency [7] | Potency [8] | Potency [9] | Potency [10] | Potency [11] | Potency [12] | Potency [13] | Potency [14]

Clc1ncoc1-c1c[nH]c2ccccc12
inactive: outcome [1] | max response [2] -17.9% | max response [3] 7.62% | max response [4] -6.46% | Potency [5] | Potency [6] | Potency [7] | Potency [8] | Potency [10] | Potency [11] | Potency [12] | Potency [13] | Potency [14]

COc1ccc(CNCc2cccc3ccccc23)cc1
inactive: outcome [1] | max response [2] -12.6% | max response [3] 3.07% | max response [4] -4.32% | Potency [5] | Potency [6] | Potency [7] | Potency [8] | Potency [9] | Potency [10] | Potency [11] | Potency [13] | Potency [14]

O=C(NCc1ccccc1-c1ccccc1C(=O)NCCc1ccccn1)OCc1ccccc1
inactive: max response [1] 2.09% | max response [2] -7.21% | max response [3] 8.57% | max response [4] 0.337% | Potency [5] | Potency [7] | Potency [8] | Potency [9] | Potency [10] | Potency [11] | Potency [12] | Potency [13]

O=C(COc1ccc(C(=O)c2ccccc2)cc1)NC1CCN(Cc2ccccc2)CC1
inactive: max response [2] -11.4% | max response [3] -23% | max response [4] -2.94% | Potency [6] | Potency [7] | Potency [8] | Potency [9] | Potency [11] | Potency [13]
active: Potency [1] 8.2 µM
